Nrf2 inh: blocks Nrf2 signaling; A549 ARE-Fluc reporter, luciferase luminescence, 18-24 h; Potency, µM (titrated, usually from 46 µM), inactives show at the highest dose activity change, negative = inhibition, usual class: inhibitors; 2.1% of 360,000 active; also: % is scaled to controls: 0 for no effect and ±100 for the full control effect; nearly all actives have a fitted effect of over 60% in size
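Two sequential reads on A549 ARE_Fluc cells exposed to compound for 18-24 h: a CellTiter-Fluor fluorescence read for viability, then a luciferase luminescence read for Nrf2/ARE activity.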
ELG1 repair inh: blocks ELG1-dependent DNA repair in HEK293T cells; 2.3% of 330,000 active; Potency, µM (doses to about 46.1 µM), without a hit: top-dose activity change, negative = inhibition, most hits filed as inhibitors; HEK293T ELG1-luciferase reporter, luminescence, 16 h; DNA damage induced by 5-fluorouridine; AID 504467; also: % is scaled to controls: 0 for no effect and ±100 for the full control effect; nearly all actives have a fitted effect of over 55% in size
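Step one: seed 2,000 cells per well. Step two: pin-transfer compound or DMSO alongside 5-fluorouridine. Step three: incubate 16 hr, 37 °C, 5% CO2. Step four: add ONE-Glo, wait 30 min, read luminescence.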
A549 viability: counter-screen for Nrf2 inhibitors: cytotoxicity in A549 cells; A549 ARE-Fluc cells, CellTiter-Fluor viability, 18-24 h; Potency, µM (top dose mostly 46 µM), without a hit: at the highest dose activity change, negative = cytotoxicity, usual class: inhibitors; 0.16% of 390,000 active; AID 504648; also: % is scaled to controls: 0 for no effect and ±100 for the full control effect
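A549 ARE_Fluc cells in 5% FBS OPTI-MEM were exposed to compounds in concentration-response for 18-24 h at 37 deg C. Viability was read by CellTiter-Fluor fluorescence (Ex 405/Em 525) after 30 min, before the luciferase read.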
Nrf2 ARE act: activates Nrf2 signaling | Potency, µM (series often up to 46.1 µM), for the others: at the highest dose activation, actives largely listed as activators | AID 624171 | AREc32 ARE-luciferase reporter (MCF7-derived line), luminescence, 24 h | 0.31% of 410,000 active; also: % of control where 0% means no effect; nearly all actives have a fitted effect of over 65% in size
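Luciferase luminescence (Steady-Glo, 30 min at room temperature) served as the read-out of ARE activation in AREc32 cells treated with compounds for 24 hr at 37 deg C.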
ELG1 FLuc counter: luciferase inhibition in cell-free luciferin readout for ELG1 hits; 3% of 350 active; shares compounds with ELG1 repair inh; Potency, µM (top dose mostly 46.1 µM), for the others: at the highest dose activity change, negative = inhibition, usual class: inhibitors; cell-free firefly luciferase luminescence counter-screen, ViewLux; also: % is scaled to controls: 0 for no effect and ±100 for the full control effect
ELG1 Luc conf: confirmation of human ELG1-dependent DNA repair inhibitors. HEK293T ELG1-luciferase levels, luminescence; cells co-treated with 5-fluorouridine. shares compounds with ELG1 repair inh. Potency, µM (doses to about 46.1 µM), for the others: at the top dose activity change, negative = inhibition, usual class: inhibitors. 68% of 670 active; also: % is scaled to controls: 0 for no effect and ±100 for the full control effect; nearly all actives have a fitted effect of over 55% in size
ELG1-Luc MMS: inhibits ELG1-dependent repair under MMS stimulation in HEK293T cells | shares compounds with ELG1 repair inh | HEK293T luciferase-tagged ELG1 level, MMS stimulated | Potency, µM (doses to about 46.1 µM), without a hit: top-dose activity change, negative = inhibition, most hits filed as inhibitors | 53% of 670 active | AID 624249; also: % is scaled to controls: 0 for no effect and ±100 for the full control effect; nearly all actives have a fitted effect of over 60% in size
ELG1 5-FU: confirmation of ELG1 repair inhibitors: viability with 5FU. shares compounds with ELG1 repair inh. cell viability with 5-FU, ELG1-dependent repair. Potency, µM (doses to about 46.1 µM), for inactives: top-dose activity change, negative = viability loss, most hits filed as cytotoxic. 670 tested, under 10 active;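 also: ELG1-luc HEK293T cells cotreated with 5-fluorouridine at 10 µM final; viability measured 16 h after compound addition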
ELG1 MMS viab: confirmation of ELG1 repair inhibitors: viability with MMS; shares compounds with ELG1 repair inh; Cell viability with MMS, ELG1-dependent DNA repair; Potency, µM (doses to about 46.1 µM), for the others: at the highest dose activity change, negative = viability loss, hits mostly cytotoxic; 33% of 670 active; AID 624251;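 also: ELG1-luc HEK293T cells co-treated with 10 µM MMS; viability read 16 h after compound addition; % is scaled to controls: 0 for no effect and ±100 for the full control effect; nearly all actives have a fitted effect of over 60% in size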
Cell viab unstim: affects unstimulated cell viability, ELG1 hit counter-screen; shares compounds with ELG1 repair inh; cell viability counter-screen, unstimulated, luminescence; Potency, µM (titrated, usually from 45.9 µM), inactives show top-dose activity change, negative = loss of viability, actives largely listed as cytotoxic; 8% of 900 active; AID 624252;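 also: compound exposure lasted 16 hours before reading; % is scaled to controls: 0 for no effect and ±100 for the full control effect; nearly all actives have a fitted effect of over 55% in size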
FLuc biochem: firefly luciferase inhibition counter-screen; shares compounds with ELG1 repair inh; purified firefly luciferase, luminescence counter-screen; Potency, µM (highest dose often 57.5 µM), for the others: at the highest dose activity, negative = inhibition, most hits filed as inhibitors; 10% of 350 active; also: % is scaled to controls: 0 for no effect and ±100 for the full control effect
Active calls of the source: *; ? = inconclusive; / = no result shown; [ ] = another dose, or the depositor's remark. Most compounds without a hit are left out; they make up all but 3.7% or so of the library. Calls follow the shape of the dose curve; as a rule, active = well fitted curve in the direction sought with a large enough effect; inconclusive = small, poorly fitted or top-dose-only effect, or another doubt; inactive = no such curve, though single readings can be large; an effect the other way counts as inactive or inconclusive. Potency is read from the fitted curve at half-maximal effect.

SMILES | Nrf2 inh | ELG1 repair inh | A549 viability | Nrf2 ARE act | ELG1 Luc conf | ELG1-Luc MMS | ELG1 5-FU | ELG1 MMS viab | Cell viab unstim | others
C=CCn1c(C)cc(C(=O)COC(=O)c2n[nH]c(=O)c3ccccc23)c1C | ? | ? | 6.0% | 3.7% | / | / | / | / | -10.3%
CCOC(=O)C1=C(C)NC(C)=C(C(=O)OCC)C1C(=O)OCC(=O)Nc1ccc(NC(C)=O)cc1 | / | / | / | 0.8% | / | / | / | / | /
Cc1ccc2c(c1)sc1nc(=O)n(-c3ccc(Cl)c(Cl)c3)c(=O)n12 | 12.1% | ? | -1.3% | 1.1% | / | / | / | / | -2.0% | ELG1 FLuc counter=6.7%;FLuc biochem=-2.6%
COc1ccc(-n2c(C)c(C(C)=O)c3cc(O)ccc32)cc1 | -5.6% | 0.82µM* | 0.7% | 1.3% | 0.889µM* | ? | 0.9% | ? | 7.6% | ELG1 FLuc counter=?;FLuc biochem=0.1%
O=C(Nc1ccc(Br)cc1)c1ccc(F)c(S(=O)(=O)N2CCN(c3ccccn3)CC2)c1 | 23.1µM* | 2.91µM* | -8.9% | 2.7% | 31.5µM* | ? | -10.6% | ? | ? | ELG1 FLuc counter=-8.1%;FLuc biochem=-14.8%
CCNC(=O)COC(=O)c1cccc(Br)c1 | -1.2% | ? | 0.5% | -0.4% | / | / | / | / | /
COc1c(C)cc(S(=O)(=O)NCCN2CCOCC2)c(C)c1C | -11.6% | -15.5% | -6.8% | -1.5% | / | / | / | / | /
CC(C)n1cnc2c(NCc3ccccc3)cc(N[C@H](C)CO)cc21 | ? | 4.11µM* | 23.1µM* | -3.2% | 7.91µM* | 0.445µM* | 15.8µM* | 0.705µM* | 8.88µM*
CC1CCCCN1c1ncnc(N)c1[N+](=O)[O-] (configuration not stated) | -0.7% | 3.26µM* | -3.0% | -1.5% | 7.05µM* | 14.1µM* | 1.8% | ? | 6.1%
COc1ccc(-c2cc(=O)oc3c(C)c(OC(=O)c4cccs4)ccc23)cc1 | ? | 4.11µM* | 11.5% | 0.0% | 4.45µM* | ? | -4.1% | -2.4% | -6.4%
CCCCCCOc1ccc(/C(C)=N/NC2=NCCN2)cc1[N+](=O)[O-] | 2.1% | -2.3% | -2.0% | -4.6% | / | / | / | / | /
CCc1ccccc1NC(=O)C1CCCN(C(=O)c2cnn(-c3ccccc3)c2-n2cccc2)C1 (configuration not stated) | -25.0% | / | 0.4% | 3.3% | / | / | / | / | /
c1ccc2c(c1)[nH]c1c(N3CCCC3)ncnc12 | / | ? | -9.1% | 4.6% | / | / | / | / | /
CCCCCCC1(C)NC(=S)N(c2ccccc2)N1 (configuration not stated) | 6.4% | ? | 12.9% | 4.3% | 19.1% | 23.6% | -7.7% | -14.9% | ?
COc1cc2cc(CN(Cc3cccnc3)C(=O)Nc3ccccc3F)c(=O)[nH]c2cc1OC | -2.8% | 5.8µM* | -0.9% | -1.1% | 9.97µM* | 0.6% | ? | -1.2% | -8.3% | ELG1 FLuc counter=-5.0%;FLuc biochem=-13.9%
CC(=O)N(C)c1ccc(/C=C2\C=Cc3ccccc32)cc1 | / | / | / | / | / | / | / | / | ? | ELG1 FLuc counter=71.1%;FLuc biochem=0.231µM*
O=S(=O)(NCCc1ccccc1)c1ccc(N2CCCCS2(=O)=O)cc1 | / | / | -10.7% | -1.2% | / | / | / | / | /
C[C@@H]1CC2[C@@H]3CCC4=CC(=O)C=C[C@]4(C)[C@@]3(F)[C@@H](O)C[C@]2(C)[C@@]1(O)C(=O)NCCCCCCOC[C@H]1O[C@@H](n2cnc3cc(Cl)c(Cl)cc32)[C@@H]2OC(C)(C)O[C@@H]21 (some centres not stated) | / | / | / | / | / | / | / | / | -21.5%[92.2 µM] | ELG1 FLuc counter=20.8%[92.2 µM];FLuc biochem=-5.7%[115 µM]
CCCCCCCSc1nnc(N)s1 | -12.3% | ? | -0.1% | 0.5% | / | / | / | / | /
CCn1c(Sc2ccc(N)cc2Cl)nc2ccccc21 | 9.6% | 1.1% | 3.6% | 0.1% | / | / | / | / | /
CN(C)c1ccc(C(=O)N2CCC2(C)C(=O)O)cc1 (configuration not stated) | / | / | / | 0.1% | / | / | / | / | /
NS(=O)(=O)c1cccc(NC(=O)c2cc(-c3cccs3)nc3ccccc23)c1 | -18.1% | ? | 0.0% | 3.3% | / | / | / | / | /
CC(C)(C)C(=O)Nc1cccc(-c2nnc(-c3cccc(NC(=O)C(C)(C)C)c3)o2)c1 | -17.6% | 4.61µM* | -0.3% | -1.2% | 7.91µM* | ? | 15.4% | -1.2% | ?
CCOc1ccccc1NC(=O)CSc1nc(=O)n(CCCN2CCOCC2)c2c1CCCC2 | -14.5% | 9.6% | -4.2% | 0.2% | / | / | / | / | /
O=C(NCc1cccc(Cl)c1)C1CCCN(c2nn3cc(-c4ccc(F)cc4)nc3s2)C1 (configuration not stated) | ? | / | -7.8% | -1.8% | / | / | / | / | /
O=c1c2ccccc2oc2c1oc1ccccc12 | ? | ? | 2.4% | ? | / | / | / | / | -14.7%
CCN(c1ccccc1)S(=O)(=O)c1cccc(C(=O)NCC(c2ccc(F)cc2)N2CCOCC2)c1 (configuration not stated) | ? | / | -3.7% | 0.9% | / | / | / | / | /
CC(=O)N1CC(C)Oc2ccc(S(=O)(=O)NC(CC(=O)O)c3ccc(C)cc3C)cc21 (configuration not stated) | 7.5% | 7.7% | 0.8% | -0.9% | / | / | / | / | /
CC(C)C(=O)N1CCC2(CC1)Oc1ccc(Cl)cc1C(=O)C21CC(c2ccc(Cl)cc2)=NO1 (configuration not stated) | 2.0% | 2.59µM* | 2.6% | 0.7% | 9.96µM* | -14.8% | ? | -6.2% | ?
Cc1cc(NC(=O)Cc2ccccc2)c2ccccc2n1 | 9.2µM* | ? | -2.1% | 0.8% | ? | 1.99µM* | 1.1% | 2.5µM* | ?

Assay outcomes: PubChem, National Center for Advancing Translational Sciences (NCATS)
